Compound activity: PubChem, several laboratories
Shown are actives, neighbours in structure and some others; about 4.5% of the full set was active somewhere.
Jurkat NFkB inh – inhibitors of the PMA/ionomycin-induced NF-kB reporter in Jurkat cells. PMA/ionomycin-induced NF-kB luciferase reporter, luminescence. inhibition, % at 4 µM. hit rate 0.53% among 330,000; in the data active means inhibition above about 50%
697 NFkB inh – lowers PMA/ionomycin-induced NF-kB signal in 697 B cells. hit rate 0.33% among 330,000. AID 435022. 697 B-cell NF-kB luciferase reporter, 16 h. inhibition, % at 4 µM; in the data active means inhibition above about 35%
aSyn UTR inh – 5' untranslated region of α-synuclein, MLPCN primary screen; alpha-synuclein 5'UTR reporter, inhibitor activity; inhibition, % (tested at 7.5 µM); hit rate 0.82% among 300,000; AID 1813; in the data active means inhibition above about 60%; inconclusive means no clear call, values can overlap the other calls;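 further: H4 neuroglioblastoma cells stably carrying SNCA 5'UTR luciferase fusion; 0% = DMSO wells and 100% = positive control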
Gli-Sufu block – blocks Gli-Sufu signaling in a luciferase reporter | Sufu-KO-LIGHT fibroblasts, Gli luciferase reporter luminescence | inhibition, % at 5 µM | hit rate 0.74% among 340,000 | AID 588413;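 active means inhibition above about 55%, limit read from the data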;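 further: 0% = DMSO-treated cells and 100% = wells with medium but no cells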
CSC inhib – cancer stem cell inhibition. inhibition, % at 7.5 µM. AID 2717. hit rate 1.1% among 300,000. cancer stem cell-like cells viability, luminescence; in the data active means inhibition above about 75%; inconclusive means no clear call, values can overlap the other calls; tested in HMLE shEcad cells
Mdm2 MdmX PPI – disrupts the human Mdm2-MdmX interaction; SaOS-2 split-luciferase Mdm2/MdmX complementation, luminescence; inhibition, % at 8 µM; hit rate 3% among 330,000; AID 485346;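 active means inhibition of at least 50% at 8 µM in the primary screen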
Mdm2 MdmX conf – confirmation of human Mdm2/MdmX interaction inhibitors; shares compounds with Mdm2 MdmX PPI; Mdm2-MdmX binding, luminescent assay; inhibition, % at 8 µM; hit rate 55% among 10,000; AID 489028; in the data active means inhibition above about 40%
Full FLuc ctr – full-length luciferase inhibition in Mdm2/MdmX counter-screen | inhibition, % at 8 µM | SaOS-2 full-length luciferase counterscreen, luminescence | AID 504607 | shares compounds with Mdm2 MdmX PPI | hit rate 77% among 6,200;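 active means mean inhibition at 8 µM reaching about 37%, which flags the compound as non-specific, limit read from the data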;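 further: p53-null SaOS-2 cells with luciferase driven by a doxycycline-inducible promoter; compound on cells about two nights before reading with doxycycline added after day one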
Numbers without * were called inactive.

What do the screens show for `COc1cc(-c2nc3ccccn3c2NCc2ccccc2)ccc1SC1CCCCC1`?
Jurkat NFkB inh: -9; 697 NFkB inh: -10; aSyn UTR inh: -1; Gli-Sufu block: -12; CSC inhib: 21; Mdm2 MdmX PPI: 67*; Mdm2 MdmX conf: -12

Results for CCC[C@@H](CN[C@@H](CNC)[C@H](C)CC)NCC1CCC(C(C)(C)C)CC1 (stereo partly drawn) ?
Jurkat NFkB inh: 13; 697 NFkB inh: 12; aSyn UTR inh: 40; Gli-Sufu block: 2; CSC inhib: 44; Mdm2 MdmX PPI: 99*; Mdm2 MdmX conf: 100*; Full FLuc ctr: 2

Results for COc1cccc(C2C3=C(CCCC3=O)Nc3nc(-c4cc(OC)c(OC)c(OC)c4)nn32)c1 (stereo not drawn) ?
Jurkat NFkB inh: -12; 697 NFkB inh: 22; aSyn UTR inh: 40; Gli-Sufu block: 16; CSC inhib: -5; Mdm2 MdmX PPI: 21

How did CCOC(=O)c1ccc(OC(=O)CCCCCN=C(N)N)cc1 do in these assays?
Jurkat NFkB inh: 5; 697 NFkB inh: 9; aSyn UTR inh: -9; Gli-Sufu block: -10; CSC inhib: -3; Mdm2 MdmX PPI: 12

What do the screens show for `Cc1ccc(S(=O)(=O)Nc2cccc3c2O[C@H](CN(C)Cc2ccc(-c4ccccc4)cc2)[C@@H](C)CN([C@H](C)CO)C3=O)cc1`?
Jurkat NFkB inh: -2; 697 NFkB inh: 1; Gli-Sufu block: -2; Mdm2 MdmX PPI: 53*; Mdm2 MdmX conf: 17

How did CCn1c(O)c(/C=N/N=C2CCCC2)c2ccc(C3=NNC(=O)CC3)cc21 do in these assays?
Jurkat NFkB inh: 3; 697 NFkB inh: 11; aSyn UTR inh: -2; Gli-Sufu block: -5; CSC inhib: 0; Mdm2 MdmX PPI: -12

How did O=S(=O)(c1ccc(NC(=S)NCc2ccncc2)cc1)N1CCCCC1 do in these assays?
Jurkat NFkB inh: 15; 697 NFkB inh: 28; aSyn UTR inh: 6; Gli-Sufu block: 3; CSC inhib: 21; Mdm2 MdmX PPI: 2

What do the screens show for `CC1=NN(c2ccccc2)C(=O)/C1=C\C=C1/N(C)c2ccccc2C1(C)C`?
Jurkat NFkB inh: 6; 697 NFkB inh: 3; aSyn UTR inh: 25; Gli-Sufu block: 40; CSC inhib: 46; Mdm2 MdmX PPI: 26

Results for COc1cc(SC)ccc1C(=O)Nc1cccc(C2OCCCO2)c1 ?
Jurkat NFkB inh: -3; 697 NFkB inh: -60; aSyn UTR inh: -2; Gli-Sufu block: -18; Mdm2 MdmX PPI: 6

What do the screens show for `CC(=O)C[C@H]1c2cc(F)ccc2S(=O)(=O)N1c1ccc(N(C)C)cc1`?
Jurkat NFkB inh: 14; 697 NFkB inh: 1; aSyn UTR inh: -9; Gli-Sufu block: -3; CSC inhib: 8; Mdm2 MdmX PPI: 20

What do the screens show for `FC(F)(F)c1cc(C(F)(F)F)c2ccc(N3CCN(c4ncccn4)CC3)nc2n1`?
Jurkat NFkB inh: 7; 697 NFkB inh: 18; aSyn UTR inh: 8; Gli-Sufu block: -7; CSC inhib: 1; Mdm2 MdmX PPI: 58*; Mdm2 MdmX conf: -8

Results for COCCNC(=O)/C(C#N)=C/c1ccc(O)c([N+](=O)[O-])c1 ?
Jurkat NFkB inh: 0; 697 NFkB inh: 14; aSyn UTR inh: 3; Gli-Sufu block: -8; CSC inhib: -5; Mdm2 MdmX PPI: 16

How did COc1cccc(NC(=O)c2nnn(CC(=O)Nc3cc(C)cc(C)c3)c2N)c1 do in these assays?
Jurkat NFkB inh: -2; 697 NFkB inh: 2; aSyn UTR inh: 20; Gli-Sufu block: -27; CSC inhib: -4; Mdm2 MdmX PPI: 74*; Mdm2 MdmX conf: 4

Results for N/C(=N\OC(=O)COc1ccc2ccccc2c1)c1cccnc1 ?
Jurkat NFkB inh: -25; 697 NFkB inh: -35; aSyn UTR inh: -17; Gli-Sufu block: -13; CSC inhib: 9; Mdm2 MdmX PPI: -36

What do the screens show for `Oc1cc(-c2cccnc2)cc2cccnc12`?
Jurkat NFkB inh: 0; 697 NFkB inh: -1; Gli-Sufu block: 29; CSC inhib: 46; Mdm2 MdmX PPI: 76*; Mdm2 MdmX conf: 50*; Full FLuc ctr: 14
